What all share (conditions): mRNA level, 48 h; actives raise or lower the signal
Read-out in experiment [1]: ABC Transporter (ABCC3), ABCC3 (gene 8714)
As to the kind of experiment: LTEA_HepaRG_ABCC3: Life Technologies and Expression Analysis (LTEA) Assay for ABC Transporter (ABCC3) using HepaRG (AID 2283462). In a few lines: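 HepaRG cells in serum-free induction medium were exposed for 48 h in duplicate to 8-point half-log concentrations topping at 100 uM in 0.5% DMSO. ABCC3 mRNA was measured by qRT-PCR normalized to ACTB, GAPDH and POLR2A, with bidirectional fitting versus DMSO.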

Read-out in experiment [2]: ABC Transporter (ABCB11), ABCB11 (gene 8647)
As to the kind of experiment: LTEA_HepaRG_ABCB11: Life Technologies and Expression Analysis (LTEA) Assay for ABC Transporter (ABCB11) using HepaRG (AID 2283463). In outline: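 ABCB11 transcript levels are read by Fluidigm TaqMan qRT-PCR after 48 h chemical treatment of human HepaRG cells. Concentrations span 100 uM downward in half-log steps with 0.5% DMSO; gain or loss is fitted against DMSO controls.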

Read-out in experiment [3]: Broad substrate specificity ATP-binding cassette transporter ABCG2 (Homo sapiens) (UniProt Q9UNQ0)
The experiment is described as follows: LTEA_HepaRG_ABCG2: Life Technologies and Expression Analysis (LTEA) Assay for ABC Transporter (ABCG2) using HepaRG (AID 2283465). In outline: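 Read-out is ABCG2 mRNA induction or loss quantified by qRT-PCR after 48 h chemical treatment of human HepaRG cells, normalized to three housekeeping genes. Concentrations reached 100 uM top in half-log steps; fitting was bidirectional against 0.5% DMSO.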

Read-out in experiment [4]: ATP-citrate lyase (ACLY), ACLY (gene 47)
As to the kind of experiment: LTEA_HepaRG_ACLY: Life Technologies and Expression Analysis (LTEA) Assay for ATP-citrate lyase (ACLY) using HepaRG (AID 2283466). In a few lines: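 HepaRG, 48 h exposure, 8-pt half-log dilutions (top 100 uM), 0.5% DMSO. Readout: ACLY mRNA, TaqMan qRT-PCR, housekeeping-normalized (ACTB/GAPDH/POLR2A). Bidirectional curve fit vs DMSO.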

Read-out in experiment [5]: Peroxisomal acyl-coenzyme A oxidase 1 (ACOX1) gene, ACOX1 (gene 51)
As to the kind of experiment: LTEA_HepaRG_ACOX1: Life Technologies and Expression Analysis (LTEA) Assay for Peroxisomal acyl-coenzyme A oxidase 1 (ACOX1) gene using HepaRG (AID 2283467). In outline: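 Measured by qRT-PCR against three housekeeping genes: ACOX1 transcript change in human HepaRG cells after 48 h dosing. Concentrations ran up to 100 uM in half-log steps. Curves were fitted bidirectionally relative to 0.5% DMSO.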

Read-out in experiment [6]: Alkaline Phosphatase, Placental (ALPP) gene, ALPP (gene 250)
The experiment is described as follows: LTEA_HepaRG_ALPP: Life Technologies and Expression Analysis (LTEA) Assay for Alkaline Phosphatase, Placental (ALPP) gene using HepaRG (AID 2283468). In a few lines:
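Differentiated human HepaRG cells were plated and cultured 48 h, then exposed in duplicate for 48 h in serum-free induction medium to eight half-log concentrations from 100 uM in 0.5% DMSO. ALPP mRNA was measured by TaqMan qRT-PCR, normalized to ACTB, GAPDH, POLR2A.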

Read-out in experiment [7]: Bcl-2 (BAD) gene, BAD (gene 572)
As to the kind of experiment: LTEA_HepaRG_BAD: Life Technologies and Expression Analysis (LTEA) Assay for Bcl-2 (BAD) gene using HepaRG (AID 2283469). In a few lines: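 BAD transcript change, measured by qRT-PCR against three housekeeping genes and fitted in both directions relative to 0.5% DMSO, after 48 h chemical treatment of human HepaRG liver cells at concentrations up to 100 uM.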

Read-out in experiment [8]: Bcl-2 (BAX) gene, BAX (gene 581)
As to the kind of experiment: LTEA_HepaRG_BAX: Life Technologies and Expression Analysis (LTEA) Assay for Bcl-2 (BAX) gene using HepaRG (AID 2283470). In a few lines: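 Concentration-response endpoint fitted in both directions relative to 0.5% DMSO vehicle. Human HepaRG cultures receive test chemicals for 48 h at up to 100 uM; BAX mRNA is quantified by qRT-PCR against housekeeping genes.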

Read-out in experiment [9]: Alpha-fetoprotein (AFP) gene, AFP (gene 174)
As to the kind of experiment: LTEA_HepaRG_AFP: Life Technologies and Expression Analysis (LTEA) Assay for Alpha-fetoprotein (AFP) gene using HepaRG (AID 2283472). In a few lines: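 After a 48 h plating period, cells are moved to serum-free induction medium and dosed in duplicate (100 uM maximum, half-log dilutions, 0.5% DMSO) for another 48 h. Total RNA goes to TaqMan qRT-PCR; AFP signal is housekeeping-normalized.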

Read-out in the next experiment: BCL2L11 (gene 10018)
The experiment is described as follows: LTEA_HepaRG_BCL2L11: Life Technologies and Expression Analysis (LTEA) Assay for Bcl-2 (BCL2L11) gene using HepaRG (AID 2283473). In outline:
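Differentiated human HepaRG cells in serum-free induction medium were exposed in duplicate for 48 h to eight concentrations (top 100 uM, half-log steps, 0.5% DMSO). BCL2L11 mRNA was quantified by TaqMan qRT-PCR, normalized to ACTB/GAPDH/POLR2A, bidirectional fit versus DMSO.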

Read-out in experiment [10]: Apolipoprotein A-V (APOA5) gene, APOA5 (gene 116519)
As to the kind of experiment: LTEA_HepaRG_APOA5: Life Technologies and Expression Analysis (LTEA) Assay for Apolipoprotein A-V (APOA5) gene using HepaRG (AID 2283474). In outline: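 Differentiated human HepaRG cells were exposed in duplicate for 48 h to eight half-log concentrations from 100 uM in 0.5% DMSO. APOA5 mRNA was quantified by TaqMan qRT-PCR, normalized to ACTB, GAPDH and POLR2A, and fitted bidirectionally against DMSO.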

Read-out in experiment [11]: Apoptosis regulator Bcl-2 (Homo sapiens) (UniProt P10415)
The experiment is described as follows: LTEA_HepaRG_BCL2: Life Technologies and Expression Analysis (LTEA) Assay for Bcl-2 gene using HepaRG (AID 2283475). In outline: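 Expression change of BCL2 mRNA in HepaRG after 48 h dosing, quantified by TaqMan qRT-PCR against three endogenous controls. Concentration-response used eight points up to 100 uM, vehicle 0.5% DMSO.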

Read-out in experiment [12]: Bcl-2 (BID) gene, BID (gene 637)
As to the kind of experiment: LTEA_HepaRG_BID: Life Technologies and Expression Analysis (LTEA) Assay for Bcl-2 (BID) gene using HepaRG (AID 2283476). In outline: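 Gain or loss of BID expression is fitted relative to 0.5% DMSO vehicle. Human HepaRG liver cells received a 48 h chemical exposure over an eight-point concentration range.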

Read-out in the next experiment: Caspase-3 (Homo sapiens) (UniProt P42574)
The experiment is described as follows: LTEA_HepaRG_CASP3: Life Technologies and Expression Analysis (LTEA) Assay for cysteine-aspartic acid protease (CASP3) using HepaRG (AID 2283477). In outline:
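Differentiated human HepaRG cells in serum-free induction medium were exposed 48 h to 8-point half-log concentrations from 100 uM (0.5% DMSO vehicle). CASP3 mRNA was measured by qRT-PCR, normalised to ACTB, GAPDH and POLR2A, with bidirectional fitting against DMSO.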

Read-out in experiment [13]: Cytochrome P450 (CYP24A1), CYP24A1 (gene 1591)
As to the kind of experiment: LTEA_HepaRG_CYP24A1: Life Technologies and Expression Analysis (LTEA) Assay for Cytochrome P450 (CYP24A1) using HepaRG (AID 2283478). In outline:
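Differentiated HepaRG cells, pre-cultured 48 h, were exposed in duplicate for 48 h in serum-free induction medium to 8 half-log concentrations (top 100 uM, 0.5% DMSO). CYP24A1 mRNA was quantified by TaqMan qRT-PCR, normalized to ACTB/GAPDH/POLR2A, fitted bidirectionally versus DMSO.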

Read-out in experiment [14]: Cytochrome P450 (CYP1A2), CYP1A2 (gene 1544)
The experiment is described as follows: LTEA_HepaRG_CYP1A2: Life Technologies and Expression Analysis (LTEA) Assay for Cytochrome P450 (CYP1A2) using HepaRG (AID 2283479). In a few lines:
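Differentiated human HepaRG cells in serum-free induction medium were exposed in duplicate for 48 h to 8-point half-log concentrations up to 100 uM in 0.5% DMSO. CYP1A2 mRNA measured by qRT-PCR, normalized to ACTB, GAPDH, POLR2A; bidirectional fit vs DMSO.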

Read-out in experiment [15]: cysteine-aspartic acid protease (CASP8), CASP8 (gene 841)
The experiment is described as follows: LTEA_HepaRG_CASP8: Life Technologies and Expression Analysis (LTEA) Assay for cysteine-aspartic acid protease (CASP8) using HepaRG (AID 2283480). In a few lines:
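HepaRG, 48 h exposure, duplicate wells; 8 conc, half-log from 100 uM, 0.5% DMSO. Serum-free induction medium. CASP8 mRNA by TaqMan qRT-PCR, norm. ACTB/GAPDH/POLR2A; gain/loss fitted vs DMSO.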

Read-out in experiment [16]: ABC Transporter (ABCC2), ABCC2 (gene 1244)
The experiment is described as follows: LTEA_HepaRG_ABCC2: Life Technologies and Expression Analysis (LTEA) Assay for ABC Transporter (ABCC2) using HepaRG (AID 2283464). In outline:
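HepaRG cells were plated 48 h, switched to serum-free induction medium, then exposed in duplicate for 48 h to 8 concentrations (top 100 uM, half-log steps, 0.5% DMSO). ABCC2 mRNA was measured by qRT-PCR normalized to ACTB/GAPDH/POLR2A; bidirectional fitting versus DMSO.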

This passage reports outcome and AC50 results from PubChem BioAssay (EPA / NIEHS).

Calls of active or inactive are those of the source. How the source made its calls: active means hit-call score of the fitted dose curve at least 0.9, where 1 is the maximum; inactive means score below 0.9.

Chain of Apoptosis regulator Bcl-2 (Homo sapiens) (P10415 whole entry, looked up): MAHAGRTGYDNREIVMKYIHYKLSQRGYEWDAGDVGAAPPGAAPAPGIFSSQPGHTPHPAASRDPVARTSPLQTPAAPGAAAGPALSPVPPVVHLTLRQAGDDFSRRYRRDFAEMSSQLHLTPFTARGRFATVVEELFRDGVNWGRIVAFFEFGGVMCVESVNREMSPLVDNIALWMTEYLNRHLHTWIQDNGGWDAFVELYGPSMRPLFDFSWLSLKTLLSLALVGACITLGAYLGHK
Chain of Caspase-3 (Homo sapiens) (P42574 whole entry, looked up): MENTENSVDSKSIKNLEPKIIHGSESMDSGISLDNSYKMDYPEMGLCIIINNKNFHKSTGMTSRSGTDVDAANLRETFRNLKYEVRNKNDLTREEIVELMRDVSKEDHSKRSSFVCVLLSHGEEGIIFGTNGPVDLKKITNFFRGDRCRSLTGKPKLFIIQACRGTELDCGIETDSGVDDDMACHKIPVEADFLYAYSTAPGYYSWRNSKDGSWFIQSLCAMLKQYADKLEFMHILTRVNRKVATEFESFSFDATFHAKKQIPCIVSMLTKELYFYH
Chain of Broad substrate specificity ATP-binding cassette transporter ABCG2 (Homo sapiens) (Q9UNQ0 whole entry, looked up): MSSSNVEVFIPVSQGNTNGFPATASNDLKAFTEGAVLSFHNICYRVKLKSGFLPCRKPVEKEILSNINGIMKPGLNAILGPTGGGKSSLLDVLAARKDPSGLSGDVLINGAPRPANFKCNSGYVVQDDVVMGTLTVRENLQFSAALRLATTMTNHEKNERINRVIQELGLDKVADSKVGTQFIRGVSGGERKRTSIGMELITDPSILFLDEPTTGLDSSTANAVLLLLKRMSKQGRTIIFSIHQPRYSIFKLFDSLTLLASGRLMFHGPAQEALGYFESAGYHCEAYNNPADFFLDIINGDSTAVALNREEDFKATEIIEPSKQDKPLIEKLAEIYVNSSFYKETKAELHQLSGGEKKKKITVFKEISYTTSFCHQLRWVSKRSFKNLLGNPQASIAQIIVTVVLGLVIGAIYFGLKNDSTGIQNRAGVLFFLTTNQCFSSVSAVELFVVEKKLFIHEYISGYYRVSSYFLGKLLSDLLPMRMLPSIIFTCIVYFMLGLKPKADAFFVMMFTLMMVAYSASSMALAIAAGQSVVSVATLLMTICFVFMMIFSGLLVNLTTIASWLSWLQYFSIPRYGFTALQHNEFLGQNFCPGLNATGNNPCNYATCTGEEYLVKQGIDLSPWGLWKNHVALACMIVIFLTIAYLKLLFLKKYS

Broadly, the AC50 is the concentration at which the activity in the assay is half-maximal. In the case of `c1ccc2cc3ccccc3cc2c1`, the molecule was classed as inactive in [1], in experiment [3], in experiment [4], in [5], in experiment [6] and in experiment [7]. Besides, the outcome (in experiment [8]; in [9]; with BCL2L11 (gene 10018); in experiment [10]; in experiment [11]; in experiment [12]) was inactive. The call (with Caspase-3 (Homo sapiens); in experiment [13]; in experiment [15]) was inactive. Further, the concentration at half-maximal activity (AC50) in [2] is 71.7 µM (active); in experiment [14], 18.7 µM (active).
`Cc1nc(-c2ccccn2)ncc1C(=O)Nn1cc(C)c2cc(F)ccc21`: the result (in experiment [1]; in experiment [3]; in [4]; in [5]; in experiment [8]; with BCL2L11 (gene 10018)) was inactive. Moreover, the molecule was classed as inactive (in [11]; in experiment [12]; with Caspase-3 (Homo sapiens); in [13]; in experiment [14]; in [15]). Also, the half-maximal activity concentration (AC50) in experiment [2] was 50 µM (active); in experiment [6], 82.3 µM (active); in experiment [9], 50 µM (active); in [10], 80.6 µM (active).
`CCn1nc(C)c2c1C(=O)NCC(c1ccc(O)cc1)=N2`: the result in [1], in [2], in experiment [3], in [4], in [5] and in experiment [6] was inactive. Also, the molecule was called inactive (in [8]; in [9]; with BCL2L11 (gene 10018); in [11]; in [12]; in the experiment with Caspase-3 (Homo sapiens)). The molecule was classed as inactive in experiment [13] and in experiment [15]. Further, the concentration at half-maximal activity (AC50) in experiment [14] was 34.1 µM (active).
Regarding `OCc1ccccc1`, the call in [1], in experiment [2], in experiment [16], in experiment [3], in [4] and in experiment [5] was inactive. The molecule was classed as inactive (in experiment [6]; in experiment [8]; in experiment [9]; with BCL2L11 (gene 10018); in [11]; in [12]). In addition, the molecule was classed as inactive (with Caspase-3 (Homo sapiens); in experiment [13]; in experiment [14]; in experiment [15]).
Turning to `Cc1ncc([C@@H](CCCCCCc2ccc3c(n2)NCCC3)CC(=O)O)cn1`, the outcome in experiment [1], in experiment [2], in experiment [16], in experiment [3], in experiment [4] and in experiment [5] was inactive. Also, the outcome (in experiment [6]; in experiment [8]; in [9]; in the experiment with BCL2L11 (gene 10018); in [10]; in [11]) was inactive. For the same molecule, the result (in [12]; with Caspase-3 (Homo sapiens); in [13]; in experiment [14]; in [15]) was inactive.
For the molecule `CCCC(CCC)C(=O)O`, the outcome in [1], in experiment [2], in experiment [3], in experiment [4], in experiment [5] and in experiment [6] was inactive. The result (in experiment [8]; in experiment [9]; with BCL2L11 (gene 10018); in experiment [11]; in [12]; in the experiment with Caspase-3 (Homo sapiens)) was inactive. Moreover, the result in experiment [13], in experiment [14] and in [15] was inactive.
